Hits are enriched below; roughly 6.9% of the tested compounds scored in any of these assays.
GRIN3A LBD mod: modulates the human NR3A ligand-binding domain | NR3A LBD differential scanning fluorimetry, Tm shift; 0% = protein alone, 100% = glycine-bound protein | Tm shift relative to glycine control, % at 25 µM | 340,000 tested, 2.5% active | AID 1259313;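 active = melting temperature shift of at least 10% of the positive control shift, at one fixed dose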
MPTP block: permeability transition pore inhibition; inhibition, % at 10 µM; isolated mouse mitochondria, Ca2+ swelling absorbance, 30 min; 360,000 tested, 1.4% active; AID 602449;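 active = inhibition of 50% or more, scaled per plate between neutral and stimulator controls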;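 also: 0% = DMSO wells given calcium and 100% = 1 mM EGTA wells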
Mdm2 MdmX PPI: disrupts the human Mdm2-MdmX interaction; AID 485346; SaOS-2 split-luciferase Mdm2/MdmX complementation, luminescence; inhibition, % at 8 µM; 330,000 tested, 3% active;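 active = inhibition of at least 50% at 8 µM in the primary screen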
Beta apoptosis: beta cell apoptosis inhibition; INS-1E cytokine-induced death, ATP luminescence, 48 h; percent of positive-control rescue, neutral wells zero; protection from apoptosis, % (test concentration not listed); 300,000 tested, 0.8% active; AID 435005;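 active = Every replicate reaches about 75%, or at least half do and their mean reaches it too, limit read from the data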;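 also: 0% = cytokine-treated negative control wells and 100% = positive control rescue; higher means more ATP so stronger rescue from cytokine killing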
CSC inhib: cancer stem cell inhibition | cancer stem cell-like cells viability, luminescence | inhibition, % at 7.5 µM | 300,000 tested, 1.1% active | AID 2717; in the data active = inhibition above about 75%; tested in HMLE shEcad cells
SKKanGAS inh: SKKanGAS growth inhibition; AID 1662; inhibition, % at 7.5 µM; 300,000 tested, 1.3% active; S. pyogenes SKKanGAS, kanamycin growth, BacTiter-Glo, 6 h;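 active = mean replicate score, as percent of positive control median, at least 50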;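 also: strain carries kanamycin resistance gene driven by streptokinase promoter and grows in 40 µg/ml kanamycin; loss of luminescence reflects streptokinase promoter inhibition or plain growth inhibition; 0% = median of DMSO wells and 100% = positive control at its reference dose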
Active calls of the source: *; · = no result given.

SMILES	GRIN3A LBD mod	MPTP block	Mdm2 MdmX PPI	Beta apoptosis	CSC inhib	SKKanGAS inh
CSC(=S)NN=C(C)c1cccc(C)n1	15*	-1	·	·	·	·
O=C(N/N=C/c1ccc2c(c1)OCO2)c1sc2cccc(Cl)c2c1Cl	24*	-1	6	-10	33	10
N#Cc1ccc(-c2ccccc2)nc1SCC(=O)c1cc2ccccc2oc1=O	-4	4	6	1	20	109*
CCc1ccccc1OCC(=O)Nc1cccc(S(=O)(=O)NCc2ccco2)c1	-3	1	25	0	·	·
CCC(=O)C1CCCN(C(=O)c2cccc(OC3CCN(S(C)(=O)=O)CC3)c2)C1 (configuration not stated)	1	0	-3	-6	-2	-1
O=C(CCCc1c[nH]c2ccccc12)NCc1ccccc1C(F)(F)F	-2	2	19	-2	21	-5
Cc1ccc(CNC(=O)C(=O)NCC2CCCO2)cc1 (configuration not stated)	16*	1	-22	-6	6	0
Cc1nnc(SCC2=C(C(=O)O)N3C(=O)C(NC(=O)Cn4nc(C(F)F)c(Cl)c4C)C3SC2)s1 (configuration not stated)	-1	-2	9	-17	-9	96*
CC1(C)S[C@@H]2[C@H](NC(=O)COc3ccccc3)C(=O)N2C1C(=O)OCC1CCCCC1 (some centres not stated)	-2	0	20	1	18	64*
CSc1nc2sc3c(c2c(=O)n1CC(C)C)CC(C)(C)OC3	5	1	-5	-1	75*	3
CC(C)c1ccc(S(=O)(=O)Nc2ccc3c(c2)OCO3)cc1	0	1	29	8	-18	·
CCCc1ncc(C(O)c2ccccc2OC)n1C (configuration not stated)	2	-2	8	-11	-6	8
COc1ccccc1CCNC(=O)CN1C(=O)c2ccccc2S1(=O)=O	3	-2	37	-3	-4	-3
O=C(O)c1cnn(-c2ccccc2)c1-n1cccc1	0	0	16	-2	-12	-1
CCC(Oc1ccccc1)C(=O)Nc1ccccc1C(=O)N1CCCCC1 (configuration not stated)	10	-1	-1	-4	-5	-4
CC(=O)N(CCC(Cc1ccccc1)c1ccc2c(c1)OCO2)Cc1ccccc1F (configuration not stated)	3	1	41	-7	24	33
C[C@H](CO)N1C[C@H](C)[C@@H](CN(C)C(=O)NC2CCCCC2)Oc2c(cccc2N(C)C)C1=O	-2	0	8	3	-19	·
CC(NC(=O)CSc1nnnn1C1CC1)c1ccccc1Br (configuration not stated)	-3	-1	-14	0	-18	·
COc1cc(Cl)cc(/C=C/c2ccc3cccc(O)c3n2)c1OC	-8	1	49	25	46	87*
O=C(CSc1ncnc2nc[nH]c12)N1CCOCC1	11*	-2	-4	-3	-1	-3
COc1ccc(C(=O)NNC(=S)NC(=O)c2ccc(OC)cc2)cc1	-10	4	8	·	2	94*
COc1ccc(CN2C(=O)c3ccccc3C(/C=N\OCc3ccc(F)cc3)C2=O)cc1 (configuration not stated)	6	-1	44	-8	-10	24
CCN1CCN(c2ccc(S(=O)(=O)N3CCOCC3)cc2NC(=O)c2cccc([N+](=O)[O-])c2)CC1	4	-1	21	-10	-15	·
O=C(Nc1ccc(O)cc1)c1c(O)c2c([nH]c1=O)CCCC2	15*	-3	-113	·	·	2
O=C(CSc1ncnc2nc[nH]c12)c1ccccc1	3	-2	-45	-6	-8	-3
SMILES	GRIN3A LBD mod	MPTP block	Mdm2 MdmX PPI	Beta apoptosis	CSC inhib	SKKanGAS inh
Cc1ccc(C)c(N2CCN(C(=O)CCCOc3cc(=O)n(C)c4ccccc34)CC2)c1	-1	8	6	94*	-14	6
Cc1cc(C)n(-c2nc(NCC(C)O)c3c4c(sc3n2)CCCC4)n1 (configuration not stated)	-9	0	16	57	-1	0
CCN(CC)CCCNc1nnc(C)c(=O)[nH]1	11*	1	18	-5	5	-10
NC(=O)c1sc2cc(C(F)(F)F)cnc2c1-c1cccs1	21*	0	-1	-1	-6	-3
O=C(Nc1ccc(Cl)c(Cl)c1)c1ccc2c(c1)OCO2	37*	5	-255	10	25	3
COc1cccc(C(=O)NCC(=O)N/N=C/c2c(C)[nH]c3ccccc23)c1	-2	0	17	-9	18	-1
CSc1nc(-c2ccc(Cl)cc2)c(C#N)c(=O)[nH]1	38*	16	13	1	2	-5
CCn1c2ccccc2c2cc(NC(=O)COC(=O)c3cc(S(N)(=O)=O)c(Cl)cc3Cl)ccc21	14*	6	7	3	-3	-2
COc1ccc2nc(NC(=O)c3ccoc3C)sc2c1	6	-1	-78	43	70	66*
Cc1cc(=O)oc2cc(OCCSCCN3CCCC3)ccc12	12*	0	-11	2	-1	-2
CCOc1cc(C2NC(=O)NC(C)=C2C(=O)OCC2CCCCC2)ccc1O (configuration not stated)	1	2	20	-10	-19	1
CCOC(=O)c1sc(Nc2nc3ccc(OC)cc3s2)cc1C	16*	15	-28	-6	-3	50*
COC(=O)C1=C(C(=O)OC)[C@@H]2N(Cc3ccccc3)c3ccccc3[C@@]23C[C@@H](C(=O)OC)N(C(=O)CC(C)C)C3=N1	-2	0	4	12	22	7
Cc1cc(C(C)(C)C)cc(C)c1COC(=O)c1cccnc1	1	-1	3	-3	-1	64*
CC(=O)Nc1ccc(C2=NNC(=Nc3cccc(S(=O)(=O)N(C)C)c3)SC2)cc1	12*	0	20	96*	38	2
COc1ccc(N(CC(=O)NCc2ccccc2)C(=O)Cn2nnc(-c3ccccc3F)n2)cc1OC	2	2	-6	11	31	1
O=C(COC(=O)c1cccs1)NCCc1ccc(F)cc1	1	-2	-25	·	·	·
CCOC(=O)NC(NC(=S)Nc1ccc(OC)cc1)C(Cl)(Cl)Cl (configuration not stated)	-1	8	-2	0	·	1
Cc1ccc(N(CC(=O)N/N=C/c2cccnc2)S(=O)(=O)c2ccccc2)cc1	-3	2	4	-1	-14	-8
CCN(CC)C(=O)C1=C(C)N(Cc2ccc(F)cc2)C(=O)C(CC(=O)NCCN2CCOCC2)C1 (configuration not stated)	·	0	·	·	·	·
Cc1csc2c(N3CCN(C(=O)NC(C)(C)C)CC3)ncnc12	5	18	26	3	-1	1
CCCN(CC(=O)Nc1ccccc1OC)C(=O)c1nc2nc(C)ccn2n1	-1	-2	6	-2	9	·
